Lassa entry inh: inhibitors of Lassa virus binding or cell entry | Lassa virus pseudotype entry inhibition, cell reporter | Potency, µM (top dose mostly 37.9 µM), for the others: top-dose activity change, negative = inhibition, actives largely listed as inhibitors | 1.2% of 300,000 active | AID 540256; calls by dose curve; tested in HEK293 cells; note: potency is the fitted concentration of half-maximal effect; % is set by controls: 0 for no effect and ±100 for the full control effect; nearly all actives have a fitted effect of over 50% in size
FMDV inh: foot and mouth disease virus antiviral activity. FMDV antiviral cell-based qHTS. Potency, µM (doses to about 57.9 µM), for inactives: at the top dose activity change, negative = inhibition, actives largely listed as inhibitors. 1.2% of 410,000 active. AID 1159524; calls by dose curve; tested in HEK293T cells; note: read-out not given here; potency is the fitted concentration of half-maximal effect; % is set by controls: 0 for no effect and ±100 for the full control effect; nearly all actives have a fitted effect of over 45% in size
Shiga toxin inh: Shiga toxin inhibition. inhibition, % at 38.7 µM. AID 2315. 9.2% of 290,000 active. Vero cells, Shiga toxin protein synthesis inhibition reporter; in the data active = inhibition mostly above about 28%, no sharp cut-off; inactive = mostly below about 43%; note: 0% is about no effect
CHX counter: counter-screen hit for Shiga toxin inhibitors, cycloheximide; max response, %; cell reporter, cycloheximide protein synthesis inhibition counterscreen; 12% of 300,000 active; in the data active = max response mostly above about 13%, no sharp cut-off; inactive = mostly below about 14%; note: read at 38.3 µM for the half of the compounds with a filed dose; 0% is about no effect
MARV entry inh: inhibitors of Marburg virus binding or cell entry. Marburg virus pseudotyped entry inhibition, cell reporter. Potency, µM (doses to about 37.8 µM), for inactives: at the highest dose activity change, negative = inhibition, most hits filed as inhibitors. 1.8% of 300,000 active. AID 540276; calls by dose curve; tested in HEK293 cells; note: potency is the fitted concentration of half-maximal effect; % is set by controls: 0 for no effect and ±100 for the full control effect
HCV inh: blocks hepatitis C virus; Huh7.5.1 HCVcc-Cre infection, luciferase reporter, 44 h; Potency, µM (highest dose often 41.8 µM), without a hit: at the highest dose activity change, negative = inhibition, usual class: inhibitors; 3.4% of 340,000 active; AID 651820; active = well fitted inhibition curve with a large enough effect; inconclusive = small, poorly fitted or top-dose-only effect, or another doubt; inactive = no such curve, though single readings can be large or run the other way; note: potency is the fitted concentration of half-maximal effect; % is set by controls: 0 for no effect and ±100 for the full control effect
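Infectious HCV cell culture screen: compound-treated cells (1,000/well, pre-plated 4 h) are infected with HCVcc-Cre at roughly 0.5 moi and grown 44 h. Infection is quantified by luciferase signal after 15 min substrate incubation at room temperature.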
* = called active by the depositor; ? = inconclusive; . = not tested or not shown; [ ] = remark or other dose. An excerpt weighted towards active compounds, which were near 13% of everything screened.

SMILES | Lassa entry inh | FMDV inh | Shiga toxin inh | CHX counter | MARV entry inh | HCV inh
CCOC(=O)c1ccccc1OCc1cc(/C=N/NC(=O)c2cccnc2)ccc1OC | ? | ? | 20 | 1 | ? | -16%
Cc1ccc(-c2nc(-c3ccncc3)no2)cc1 | ? | -23% | 72* | 52* | ? | ?
Cc1ccc(CSc2cn(CC(=O)N3CCCC3)c3ccccc23)cc1 | -14%[46.1 µM] | 21% | . | . | . | .
O=c1oc(/C=C/c2ccc([N+](=O)[O-])s2)nc2ccccc12 | . | 35% | 17 | 12* | . | 11%
O=C(C1=C(c2ccccc2)C(=O)c2ccccc2C1=O)c1ccccc1 | 2.6µM* | 10µM* | 34 | 20 | ? | 10µM*
CC(C)CN(C(=O)COC(=O)c1cc(=O)[nH]c2ccccc12)c1c(N)n(Cc2ccccc2)c(=O)[nH]c1=O | -4% | -20% | . | . | ? | -10%
O=C(/C=C/c1ccco1)Nc1cccnc1Cl | . | 47% | 157* | 46* | . | 8%
O=C(c1cc(-c2ccccc2Cl)nc2ccccc12)N1CCN(c2ccccn2)CC1 | . | ? | . | . | . | -2%
Nn1c(Nc2ccccc2)nc2ccccc2c1=O | 28% | -25% | 43 | 1 | 9% | -18%
CCOc1cc(C(=S)N2CCOCC2)ccc1OC(=O)c1ccccc1 | . | -14% | -28 | 2 | . | 12%
CCOc1ccccc1Nc1cc(C)nc2ccc(C)cc12 | ? | ? | . | . | ? | 6.3µM*
O=C(COC(=O)c1cccc(O)c1)c1ccccc1 | 11% | -3% | . | . | 16% | 17%
O=C(CSc1nc2c(sc3ccccc32)c(=O)n1Cc1ccco1)NCC1CCCO1 (stereo unspecified) | 8% | 0% | 3 | 0 | ? | -3%
COc1ccc(CNC(=S)N/N=C(\C)c2ccc(OC)cc2)cc1 | ? | 6% | 64* | 15 | -1%[46.1 µM] | ?
Cc1occc1C(=O)N/N=C/c1c[nH]c2ccccc12 | 8% | 76% | 96* | 48* | 21% | 18%
Cc1ccc(S(=O)(=O)C(CNC(=O)c2c(F)cccc2F)c2ccco2)cc1 (stereo unspecified) | 26%[46.1 µM] | 27% | . | . | . | .
CCCC[C@@H]1CNC(=S)N1CCc1cccc2ccccc12 | . | 75% | -5 | 0 | . | ?
COc1cccc(NC(=O)Nc2cnccn2)c1 | -8% | 69% | 62 | 20* | 23%[46.1 µM] | -11%
CN(C(=S)NC(=O)c1ccccc1)C1CCCCC1 | . | 14% | 34* | 15* | . | 10%
NC(=S)Nc1ccc(S(=O)(=O)c2ccc(NC(N)=S)cc2)cc1 | 10% | 22% | -8 | -2 | ? | 33%
CCS(=O)(=O)N1Cc2ccccc2CC1C(=O)Nc1nc2ccc(C)cc2s1 (stereo unspecified) | ? | 18% | 68* | 39* | ? | -18%
O=C(Nc1ccncc1)Nc1ccc(F)c(Cl)c1 | . | 19% | 30 | 15 | . | 3%
COc1ccc(CCC(C)Nc2ccccc2F)cc1 (stereo unspecified) | -8% | -21% | -10 | 2 | ? | 1%
CCN(CC)S(=O)(=O)c1cc(C)ccc1NC(=S)Nc1cccnc1 | ? | -9% | 9 | 11 | 11µM* | 11µM*
O=C(/C=C/c1cccc(F)c1)N1CCN(c2ncccn2)CC1 | 21%[46.1 µM] | 27% | -4 | 11 | ? | 12%
SMILES | Lassa entry inh | FMDV inh | Shiga toxin inh | CHX counter | MARV entry inh | HCV inh
CCCOC1CCCN(C(=O)c2cc(COc3c(F)cccc3F)on2)C1 (stereo unspecified) | 23% | 51% | 93* | 47* | 1% | -20%
Cc1ccc(CNC(=O)C2CCN(c3nc(C)cc(C)n3)CC2)cc1 | 21% | 4% | . | . | 3%[46.1 µM] | 54%
c1ccc(-c2nc(-c3cccnc3)n[nH]2)cc1 | . | . | 17 | 31* | . | -3%
O=C(/C=C/c1ccc([N+](=O)[O-])cc1)c1ccco1 | . | -8% | -3 | -3 | . | 7%
Nn1c(SCc2ccccc2F)nnc1-c1ccccn1 | -2% | 51% | 135* | 33* | ? | 21%
CN(C(=S)Nc1ccc(SC(F)F)cc1)c1ccc(O)cc1 | -17% | -5% | 18 | 24* | ? | -7%
Cc1cc(C)nc(-n2ncc3c2CC(c2cccc(Cl)c2)CC3=O)n1 (stereo unspecified) | ? | -14% | -14 | 1 | 5.6µM* | -10%
CC(=O)N(C)c1ccc(N=Nc2ccc3ncccc3c2)cc1 | 10µM* | -15% | . | . | ? | -27%
CCOC(=O)c1c(C)n(C)c2ccc(OC(C)C(=O)OC)cc12 (stereo unspecified) | -1% | -20% | -2 | -5 | 10% | ?
CCN(CC)CCNC(=O)C1CCN(S(=O)(=O)c2c(C)noc2/C=C/c2ccccc2F)CC1 | ? | -2% | -6 | -2 | . | 5.6µM*
CCOc1ccccc1OCC(O)CNC (stereo unspecified) | 6% | -15% | -3 | -2 | -4% | 20%
CSc1cccc(NC(=O)C(C)Sc2ccc(C)cc2)c1 (stereo unspecified) | -1% | -4% | 4 | 9 | -12% | -3%
CCc1cccc(NC(=O)Cn2c(=O)n(-c3cccc(Cl)c3)c(=O)c3c2c2cc(C)ccc2n3C)c1 | 4%[46.1 µM] | -20% | . | . | 0%[46.1 µM] | .
C=CCNc1nc(Nc2ccc([N+](=O)[O-])cc2)nc(OC)n1 | . | 0% | 37 | 8 | . | -8%
CC(=O)c1cccc(NC(=O)c2cccc3c(-c4cccc(C(N)=O)c4)coc23)c1 | . | 35µM* | . | . | . | .
c1ccc(-c2cc(NCCN3CCCCC3)c3ccccc3n2)cc1 | ? | ? | -6 | -8 | 2.8µM* | ?
Cc1cc(C(C)(C)C)ccc1OCCCCN1CCCC1 | ? | -1% | 6 | 30* | ? | 22µM*
COC(=O)c1cc(=O)n(Cc2ccc3c(c2)OCO3)c(=Nc2ccccc2)s1 | . | 35µM* | 11 | -1 | 0% | -4%
CCOc1ccc(C(=O)Nc2ccc3c(c2)OCCO3)cc1Br | 2%[46.1 µM] | 43% | . | . | . | .
O=C(CCCc1ccccc1)Nc1cccc([N+](=O)[O-])c1 | . | 68% | . | 44* | . | 10%
COc1ccc2c(Cl)c(C(N)=O)sc2c1 | 6% | 14% | 10 | 20* | 30% | ?
Cc1ccc(NC(=O)c2ccc(CNS(=O)(=O)c3cccc(C(F)(F)F)c3)cc2)cc1 | 0% | -17% | -20 | -6 | 23% | -9%
O=C(CCc1ccccc1)Nc1cccc([N+](=O)[O-])c1 | 13%[46.1 µM] | -1% | 25 | 16 | 21%[46.1 µM] | -15%
COc1ccc(-c2noc(N3CCC(C(=O)N(C)c4ccccc4C)CC3)n2)cc1 | . | 6% | 4 | 1 | . | 11µM*
O=C(NNC(=O)c1cc2ccccc2o1)c1ccc(F)cc1 | -1% | 65% | . | . | 3% | 5%
Cc1cc(C)c(C#N)c(OCC(=O)Nc2ccccc2)n1 | 21% | -7% | 1 | 1 | 11% | 10%

Compound activity as filed in PubChem.
